Consider 10 compounds from PubChem BioAssay (EPA / NIEHS).

As a reminder, the AC50 is the concentration giving half of the maximal activity seen.

SMILES strings stand for the structures. Records with an inconclusive call do not appear. The source made the active and inactive calls. How the source made its calls: active means hit-call score of the fitted dose curve at least 0.9, where 1 is the maximum; inconclusive means response in the unintended direction; inactive means score below 0.9.

A short description of this assay: CCTE_Shafer_MEA_dev_active_electrodes_number: CCTE's Neural Network Formation Assay for Number of Active Electrodes, Shafer Lab (AID 2284040).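 On AC50: potency for loss of active electrodes versus DMSO so lower counts are hits.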 The procedure: CCTE_Shafer_MEA_dev assay is conducted using Axion Biosystems 48 well microelectrode array (MEA) plates and Maestro recording system. Each well of the MEA plate contains a grid of 16 microelectrodes embedded in the culture surface. Electrically active cells, such as neurons, can be cultured over the electrodes, and electrical activity in these cells can be recorded extracellularly. The spontaneous firing of neurons is captured from each electrode on a microsecond timescale providing both temporally and spatially precise data. […] The CCTE_Shafer_MEA_dev assay uses primary cultures of rat cortical neurons. Recordings are made on days post-plating 5, 7, 9 and 12. As these cultures mature over time, neural networks develop functional activity and form cohesive networks in which electrical activity can be highly coordinated. CCTE_Shafer_MEA_dev_active_electrodes_number is 1 of 19 assay components of the CCTE_Shafer_MEA_dev assay. It measures the number of electrodes in a well with a mean firing rate of at least 5 spikes (action potential firings) per minute during a recording in a microelectrode array (MEA) using Axion Biosystems Maestro 768 channel amplifier with the AxIS adaptive spike detector. To collapse across multiple recordings made on days post-plating 5, 7, 9 and 12, the trapezoidal area-under-the-curve of the component is calculated.Data from the assay component CCTE_Shafer_MEA_dev_active_electrodes_number was analyzed into 1 assay endpoint. This assay endpoint, CCTE_Shafer_MEA_dev_active_electrodes_number, was analyzed in the negative analysis fitting direction relative to DMSO as the negative control and baseline of activity. Using a type of functional reporter, gain or loss-of-signal activity can be used to understand electrical activity.
On the day prior to culture, each well was coated thoroughly with 150 uL of 0.05% polyethyleneimine (PEI, Sigma Cat P3143) in 50 mM HEPES (Sigma Cat H7523) at a pH of 8. The plate was incubated at 37C for one hour. PEI was rinsed out with 500 uL of sterile water three times. Plates were stored at 4C until the day of culture. This culture was plated at a seeding density of 1.5 x 10^5 cells/well on a 48-well MEA plate, prepared as described above. Cells were administered via a 25 uL media/laminin ([…]; Sigma Cat L2020-1MG) drop directly onto the microelectrode array, as adding the cells with the laminin results in better attachment than pre-coating with laminin. After 2 hours, an additional 475 uL of cortical media was added and the cells returned to the incubator. Exposure starts at day 0 of plating and is continued over twelve days of network development until the experiment is terminated. Cells are fed with fresh medium on DIV 5 and 9, following the recordings on those days. The entire volume of media in the well is exchanged and any vehicle or compound treatment is renewed. Complete details are found in OP-NHEERL/ISTD/SBB/TJS/2015-03-r0 (available on request, email shafer.tim@epa.gov). Measurement of the electrical activity is non-invasive, and recordings can be made from the same plate over multiple different days of the culture. In cortical neurons, this allows for the measurement of extracellular action potentials over the period during which networks form in the MEA plate.
Take `CC[C@H]1OC(=O)[C@H](C)[C@@H](O[C@H]2C[C@@](C)(OC)[C@@H](O)[C@H](C)O2)[C@H](C)[C@@H](O[C@@H]2O[C@H](C)C[C@H](N(C)C)[C@H]2O)[C@](C)(O)C[C@@H](C)C(=O)[C@H](C)[C@@H](O)[C@]1(C)O`: the compound was called inactive. As to `CNCc1ccc(NC(=O)c2c[nH]c3c2C(=O)CCC3)cc1`, the AC50 is 1.98 µM (active). As to `Cn1c(=O)c2c(ncn2C)n(C)c1=O`, the call was inactive. For the compound `O=P(OC(CCl)CCl)(OC(CCl)CCl)OC(CCl)CCl`, the outcome was inactive. Take `CCC(C)(C)C(=O)O[C@H]1C[C@@H](C)C=C2C=C[C@H](C)[C@H](CC[C@@H]3C[C@@H](O)CC(=O)O3)[C@H]21`: the AC50 was 0.801 µM (active). Take `COc1ccc(-n2nc(C(F)F)cc2-c2ccc(S(C)=O)cc2)cc1` (stereo not given): the concentration at half-maximal activity (AC50) is 10 µM (active).

As for `CC[C@H](C)C(=O)O[C@H]1C[C@@H](C)C=C2C=C[C@H](C)[C@H](CC[C@@H]3C[C@@H](O)CC(=O)O3)[C@H]21`, the AC50 was 1.76 µM (active). Take `Nc1nc2ncc(CNc3ccc(C(=O)N[C@@H](CCC(=O)O)C(=O)O)cc3)nc2c(=O)[nH]1`: the outcome was inactive. In the case of `O=C1CCC(N2C(=O)c3ccccc3C2=O)C(=O)N1` (stereo not given), the call was inactive. Still for that read-out and setting: to `NC(=O)NO` belongs “inactive”.
